# Results: PubChem BioAssay (Tox21)
# Several values for one entry are separate records, joined by “and”; a condition that tells them apart may be missing. Equal entries are not always repeated. Records with an inconclusive call do not appear. Entries that show only a call come without a potency. Some structures have more than one record in an assay (separate samples or runs), and their calls can disagree. Activity calls are given as the source filed them. Unless noted, calls follow the shape of the dose curve; as a rule, active = well fitted curve in the direction sought with a large enough effect in the repeat runs; inconclusive = weak or mixed curves; inactive = no such curve, though single readings can be large; an effect the other way counts as inactive or inconclusive.
# Legend:
# [1] = qHTS assay for small molecule agonists of the p53 signaling pathway (AID 651631; calls by dose curve; also: nearly all actives have a fitted effect of over 15% in size)
# In short: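 Quantitative high-throughput format: 4,000 p53RE-bla HCT-116 cells/well, 5 h pre-incubation, 16 h compound exposure at 37 °C, 2 h room-temperature substrate step, fluorescence intensity measured.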
# [2] = qHTS assay for small molecules that induce genotoxicity in human embryonic kidney cells expressing luciferase-tagged ATAD5 (AID 651632); also: nearly all actives have a fitted effect of over 15% in size
# In short: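 Cells were seeded at 2,000 per well, dosed with compound, and incubated 16 hr at 37C in 5% CO2. Luciferase activity was then quantified after a 30 min room-temperature incubation with Amplite.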
# [3] = qHTS assay for small molecule agonists of the p53 signaling pathway - cell viability (AID 651633; calls by dose curve;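 also: p53RE-bla HCT reporter cells with a stable beta-lactamase p53 reporter; series mostly up to about 83 µM; nearly all actives have a fitted effect of over 30% in size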)
# In short: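 Viability counter-read: CellTiter-Glo luminescence (30 min, room temperature) in the same p53RE-bla plates. These plates had been exposed to compounds for 16 h at 37 C.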
# [4] = qHTS assay for small molecules that induce genotoxicity in human embryonic kidney cells expressing luciferase-tagged ATAD5 - cell viability (AID 651634; calls by dose curve; also: nearly all actives have a fitted effect of over 25% in size)
# In short: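 Cells (HEK293T, luciferase-tagged ATAD5) are seeded at 2,000 per well, dosed with compound or DMSO vehicle, and incubated 15.5 hr at 37C and 5% CO2. CellTiter-Fluor is added for 30 min before fluorescence is measured.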
# [5] = qHTS assay for small molecule disruptors of the mitochondrial membrane potential - cell viability (AID 720634; calls by dose curve;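 also: human HepG2 liver cancer cells; series mostly up to about 83 µM; nearly all actives have a fitted effect of over 20% in size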)
# In short: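 Cytotoxicity was measured by ATP quantitation in HepG2 wells that had first been treated with compound for 1 hr and stained with m-MPI dye; CellTiter-Glo incubation was 30 min at room temperature.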
# [6] = qHTS assay to test for compound auto fluorescence at 590 nm (red) in HepG2 cells (AID 720674)
# In short: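 Red autofluorescence (Ex/Em 540/590 nm, Rose Bengal sodium equivalents) was measured in HepG2 cells, 2,000 per well in MEM plus 10% FBS, plated overnight at 37 C. Readings were taken 1 hr after adding 23 nL compound or DMSO, at 37 C and 5% CO2.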
# [7] = qHTS assay to test for compound auto fluorescence at 535 nm (green) in HepG2 cells (AID 720675)
# [8] = qHTS assay to test for compound auto fluorescence at 460 nm (blue) in HEK293 cells (AID 720678)
# In short: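 Blue read-out at excitation 405 nm and emission 460 nm follows overnight compound exposure of HEK293 cells at 37C in 5% CO2. Activity is given as auto fluorescence equivalency to triamterene.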
# [9] = qHTS assay to test for compound auto fluorescence at 590 nm (red) in HEK293 cells (AID 720679)
# In short: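 Red channel, Ex/Em 540/590nm; signal expressed as equivalency to Rose Bengal sodium. HEK293, 2,000 cells/well, 10% dialyzed FBS; 23 nL compound pinned after 4-5 hr attachment; overnight 37C/5% CO2 before reading.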
# [10] = qHTS assay for small molecule disruptors of the mitochondrial membrane potential (AID 720635); also: potency is read from the fitted curve at half-maximal effect
# In short: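 Mitochondrial membrane potential tracked with Mito-MPS dye, red aggregates (ex 540/em 590 nm) against green monomers (ex 490/em 535 nm). Compound treatment 1 hr at 37C, dye 30 min in HepG2.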
SMILES,outcome [1],outcome [2],outcome [3],outcome [4],Potency [5],outcome [6],outcome [7],outcome [8],outcome [9],Potency [10],activation [1]
Cc1cc(-c2cc(C)c(N)c(C)c2)cc(C)c1N,inactive,inactive,inactive,inactive,inactive,inactive,inactive,inactive,inactive,,
CC(C)NC(=O)N1CC(=O)N(c2cc(Cl)cc(Cl)c2)C1=O,inactive,inactive,inactive,inactive,,inactive,inactive,inactive,inactive,inactive,
CC(C)N1C(=O)c2ccccc2NS1(=O)=O,inactive,inactive,inactive,inactive,inactive,inactive,inactive,,inactive,inactive and 48.6 µM (active),
COC(=O)NS(=O)(=O)c1ccc(N)cc1,inactive,inactive,inactive,inactive,inactive,inactive,inactive,inactive,inactive,inactive,
CNC(=O)Oc1ccccc1OC(C)C,inactive,inactive,inactive,inactive,inactive,inactive,,inactive,inactive,inactive,
O=[N+]([O-])c1ccccc1,inactive,inactive,inactive,inactive,inactive,inactive,inactive,inactive,inactive,inactive,
COC(=O)c1ccccc1C(=O)OC,inactive,inactive,inactive,inactive,inactive,inactive,,inactive,inactive,inactive,
COCCl,inactive,inactive,inactive,inactive,inactive,inactive,,inactive,inactive,inactive,
NCC(O)c1ccc(O)cc1 (configuration not stated),inactive,inactive,inactive,inactive,inactive,inactive,,inactive,inactive,inactive,
O=[N+]([O-])c1ccc([As](=O)(O)O)cc1,inactive,inactive,inactive,inactive,inactive,inactive,,,inactive,inactive,
CC(C)C1(C)N=C(c2nc3ccccc3cc2C(=O)O)NC1=O (configuration not stated),inactive,inactive,inactive,inactive,inactive,inactive,inactive,inactive,inactive,inactive,
CCOC(=O)c1ccccc1C(=O)OCC,inactive,inactive,inactive,inactive,inactive,inactive,,inactive,inactive,inactive,
CC(C)OC(=O)Nc1ccccc1,inactive,inactive,inactive,inactive,inactive,inactive,inactive,inactive,inactive,inactive,
C=C(C)CCl,,inactive,inactive,inactive,,inactive,inactive,inactive,inactive,inactive,-2.09% [at 8.3 µM] (inactive)
ClCCBr,inactive,inactive,inactive,inactive,,inactive,inactive,,inactive,inactive,
Cc1ccc(N)cc1N,inactive,inactive,inactive,inactive,inactive,inactive,,,inactive,,
CC(C)(C)C(O)(CCc1ccc(Cl)cc1)Cn1cncn1 (configuration not stated),inactive,inactive,inactive,inactive,inactive,inactive,inactive,,inactive,,
CC(NC(C)(C)C)C(=O)c1cccc(Cl)c1 (configuration not stated),inactive,inactive,inactive,inactive,,inactive,inactive,inactive,inactive,inactive,
C=CCO,inactive,inactive,inactive,inactive,,inactive,inactive,inactive,inactive,inactive,
COC(=O)NC(=S)Nc1ccccc1NC(=S)NC(=O)OC,inactive,inactive,inactive,inactive,inactive,inactive,inactive,inactive,inactive,inactive,
CCNc1nc(NC(C)(C)C)nc(SC)n1,inactive,inactive,inactive,inactive,inactive,inactive,inactive,,inactive,27.3 µM (active),
Nc1ccccc1C(=O)O,inactive,inactive,inactive,inactive,inactive,inactive,inactive,inactive,inactive,inactive,
Cc1ccccc1O,inactive,inactive,inactive,inactive,,inactive,inactive,,inactive,inactive,
c1cc2c3c(cccc3c1)CC2,inactive,inactive,inactive,inactive,,inactive,inactive,inactive,inactive,inactive,
O=c1n(Cl)c(=O)n(Cl)c(=O)n1Cl,inactive,inactive,inactive,inactive,inactive,inactive,,inactive,inactive,inactive,

SMILES,outcome [1],outcome [2],outcome [3],outcome [4],Potency [5],outcome [6],outcome [7],outcome [8],outcome [9],Potency [10],activation [1]
O=C(O)c1ccccn1,inactive,inactive,inactive,inactive,inactive,inactive,inactive,inactive,inactive,inactive,
CC(C)(Cl)Cl,inactive,inactive,inactive,inactive,,inactive,inactive,,inactive,inactive,
CC1OC(C)OC(C)O1 (configuration not stated),inactive,inactive,inactive,inactive,inactive,inactive,inactive,,inactive,inactive,
CCCCCOC(=O)c1ccccc1C(=O)OCCCCC,inactive,inactive,inactive,inactive,,inactive,inactive,,inactive,inactive,
Cc1cc(Cl)ccc1O,inactive,inactive,inactive,inactive,inactive,inactive,inactive,inactive,inactive,42 µM (active) and 54.5 µM (active),
CC(C)(C)OOC(=O)c1ccccc1,inactive,inactive,inactive,inactive,,inactive,inactive,inactive,inactive,inactive,
CCOP(=S)(OCC)SCCSCC,inactive,inactive,inactive,inactive,inactive,inactive,inactive,inactive,inactive,,
C#CC(C)(C)NC(=O)c1cc(Cl)cc(Cl)c1,inactive,inactive,inactive,inactive,inactive,inactive,inactive,inactive,inactive,inactive,
OC(O)C(Cl)(Cl)Cl,inactive,inactive,inactive,inactive,inactive,inactive,,inactive,inactive,inactive,
CCC[CH2][Sn]([Cl])([Cl])[Cl],inactive,inactive,inactive,inactive,inactive,inactive,,,inactive,inactive,
Nc1ccc(Cc2ccc(N)cc2)cc1,inactive,inactive,inactive,inactive,,inactive,inactive,inactive,inactive,inactive,
CON(C)C(=O)Nc1ccc(Cl)c(Cl)c1,inactive,inactive,inactive,inactive,,inactive,,inactive,inactive,61.4 µM (active) and 43.3 µM (active),
Nc1c(Cl)c(Cl)nc(C(=O)O)c1Cl,,inactive,inactive,inactive,inactive,inactive,,inactive,inactive,inactive and 56.1 µM (active),
NCCc1ccc(O)cc1,,inactive,inactive,inactive,inactive,inactive,inactive,,inactive,inactive,
Clc1ccc(Cl)cc1,,inactive,inactive,inactive,inactive,inactive,,inactive,inactive,inactive,
CC(Br)C(=O)O (configuration not stated),,inactive,inactive,inactive,inactive,inactive,inactive,,inactive,inactive,
CC(C)C#N,,inactive,inactive,inactive,inactive,inactive,,inactive,inactive,inactive,
Cc1cccc([N+](=O)[O-])c1,,inactive,inactive,inactive,inactive,inactive,inactive,,inactive,inactive,
O=[N+]([O-])c1ccc(Oc2ccc(Cl)cc2Cl)cc1,,inactive,inactive,inactive,inactive,inactive,,inactive,inactive,54.8 µM (active) and 30.6 µM (active),
[N-]=[N+]=[N-],,inactive,inactive,inactive,inactive,inactive,inactive,inactive,inactive,inactive,
C1CC2OC2CC1C1CO1 (configuration not stated),,inactive,inactive,inactive,inactive,inactive,,,inactive,inactive,
O=C1CCCN1,,inactive,inactive,inactive,inactive,inactive,inactive,inactive,inactive,inactive,
CCCCOC(=O)c1ccccc1C(=O)OCCCC,,inactive,inactive,inactive,inactive,inactive,,inactive,inactive,inactive,
O=S(=O)(c1ccc(Cl)cc1)c1cc(Cl)c(Cl)cc1Cl,,inactive,inactive,inactive,inactive,inactive,,inactive,inactive,12.2 µM (active) and 13.7 µM (active),
CCc1cccc(C)c1N(C(=O)CCl)C(C)COC (configuration not stated),,inactive,inactive,inactive,inactive,inactive,inactive,,inactive,inactive,
